This is a sample that favours compounds with a hit; in the whole collection about 0.86% have one here.
CDC25B CDK2 inh – human CDC25B-CDK2/CyclinA binding inhibition; HTRF CDC25B-CDK2/CyclinA binding, anti-His/anti-Flag; hits give high values; AID 1259370; 94,000 tested, 0.72% active; z-score (no concentration beside the values); P30305+P24941; in the data active means z-score above about 3.2
TAR Tat displ – HIV-1 TAR-Tat binding disruption | HIV-1 TAR RNA, Tat peptide displacement FRET; hits give high values | 100,000 tested, 0.6% active | z-score (no concentration beside the values); active means z-score of 3 or more in at least 2 runs
Of the large screens only hits and unclear results are named; the others gave an inactive call.

O=C(N1CCSCC1)C(Cl)(Cl)Cl	none (no result: TAR Tat displ)
COc1ccc(Cc2nccc3cc(OC)c(OC)cc23)cc1OC	CDC25B CDK2 inh 13
Cc1ccc(CN2CCCN(Cc3cccc(F)c3)S2(=O)=O)cc1	none (no result: CDC25B CDK2 inh)
Cc1[nH]nc2c1C(c1ccccc1OCc1ccccc1)SCC(=O)N2 (centres undefined)	none
COc1cccc(CN2CCN(Cc3cc(Br)ccc3O)CC2)c1	CDC25B CDK2 inh 16
O=[N+]([O-])c1cc(O)c(O)c([N+](=O)[O-])c1	TAR Tat displ 9.5
CCc1ccc(CN2CCN(Cc3cc(Br)ccc3O)CC2)cc1	none
O=C1C2CCN(CC2)C1Cc1ccco1 (centres undefined)	CDC25B CDK2 inh 12 (no result: TAR Tat displ)
COc1ccc(CCNCc2ccc(OC)c(OC)c2)cc1OC	none
COc1cc2c(cc1O)CC1c3c(cc(O)c(OC)c3-2)CCN1C (centres undefined)	TAR Tat displ 7.7 (no result: CDC25B CDK2 inh)
c1ccc(-n2cccc2-c2nc(N3CC3)nc(N3CC3)n2)cc1	CDC25B CDK2 inh 16 (no result: TAR Tat displ)
CC[C@@H](CO)NC(=O)[C@@H]1C=C2c3cccc4[nH]cc(c34)C[C@H]2N(C)C1	CDC25B CDK2 inh 4.2
CCC(C)C(=O)O[C@H]1[C@H](O)C2C(CN3CC(C)CCC3[C@@]2(C)O)C2C[C@]34O[C@]5(O)C(OC(=O)C(C)(O)C(C)O)CC[C@@]3(C)C5C(OC(C)=O)[C@@H](OC(C)=O)C4[C@@]21O (some centres undefined)	none (no result: CDC25B CDK2 inh)
O=C1C2CCN(CC2)C1Cc1ccc(OCCOc2ccccc2)cc1 (centres undefined)	none
O=[N+]([O-])c1ccc(O)c([N+](=O)[O-])c1	none (no result: CDC25B CDK2 inh)
CC(C)=CCCC1=CC(=O)c2c(O)ccc(O)c2C1=O	TAR Tat displ 34 (no result: CDC25B CDK2 inh)
[Cl-].[Cl][Pt].[NH2-].[NH2-].c1ccncc1	CDC25B CDK2 inh 3.7 (no result: TAR Tat displ)
COc1ccc(-c2ncnc3c(C#N)c4ccccn4c23)cc1	none
CN(C)C(=NP(=S)(c1ccccc1)c1ccccc1)N(C)C	none (no result: TAR Tat displ)
C/C=C1/CN2CC[C@]34C(=C(C=O)[C@H]1C[C@H]23)Nc1ccccc14	none (no result: CDC25B CDK2 inh)
CCOC(=O)C1=C(C)OC(N)=C(C(=O)OCC)C12C(=O)N(CC(N)=O)c1ccccc12 (centres undefined)	none (no result: TAR Tat displ)
Cc1cc(C)nc(-n2nc(C)c3c2NC(=O)CSC3c2cc(F)cc(F)c2)n1 (centres undefined)	none
Cn1nc(-c2ccccc2)nc2c(=O)n(C)c(=O)nc1-2	CDC25B CDK2 inh 5.8
Cc1nn(-c2nc3ccccc3s2)c2c1C(c1cccs1)SCC(=O)N2 (centres undefined)	none
Cc1nn(-c2ccccc2)c2c1C(c1cccs1)SCC(=O)N2 (centres undefined)	none
CC[C@@H](C)C(=O)O[C@H]1[C@H](O)[C@H]2[C@@H](CN3C[C@@H](C)CC[C@H]3[C@@]2(C)O)[C@@H]2C[C@]34OC5(O)[C@@H](OC(=O)C(C)(O)C(C)O)CC[C@@]3(C)[C@@H]5[C@@H](OC(C)=O)[C@@H](OC(C)=O)[C@H]4[C@@]21O (some centres undefined)	TAR Tat displ 10 (no result: CDC25B CDK2 inh)
CC1(C)CC(=O)C2=C(C1)OC(N)=C(C(=O)OC(C)(C)C)C21C(=O)Nc2ccc(Br)cc21 (centres undefined)	none (no result: TAR Tat displ)
CCn1nc(-c2ccccc2)nc2c(=O)n(C)c(=O)nc1-2	none
CC(=O)N1CCc2cc(Br)cc(S(=O)(=O)N3CC4CC(C3)c3cccc(=O)n3C4)c21 (centres undefined)	none
CC[C@@H](CO)NC(=O)[C@@H]1C=C2c3cccc4c3c(cn4C)C[C@H]2N(C)C1	none (no result: TAR Tat displ)
CSc1ccc(/C=C/[N+](=O)[O-])cc1	none (no result: TAR Tat displ)
COc1ccc(CSC2C(C(=O)NNC(=O)c3ccccc3)C3CCN2CC3)cc1 (centres undefined)	none (no result: TAR Tat displ)
COc1cc2c3c(c1OC)-c1ccccc1CC3N(C)CC2 (centres undefined)	none (no result: CDC25B CDK2 inh)
